PubChem BioAssay (NCATS)
Inconclusive results are not listed. Entries that show only a call come without a potency. Values without a mark were called inactive. The source made the active and inactive calls. Calls follow the shape of the dose curve; as a rule, active = well fitted curve in the direction sought with a large enough effect; inconclusive = small, poorly fitted or top-dose-only effect, or another doubt; inactive = no such curve, though single readings can be large; an effect the other way counts as inactive or inconclusive.

Columns and labels:
HaCat [1] = test: Cytotoxic Profiling of Annotated Libraries Using Quantitative High-Throughput Screening (AID 1296008); conditions: Five cell lines viability, CellTiter-Glo ATP luminescence, 48-72 h; max response: active compounds read low; also: nearly all actives have a fitted effect of over 60% in size; also: potency is read from the fitted curve at half-maximal effect
Method in brief: (§1)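 Cytotoxicity was measured as CellTiter-Glo ATP luminescence, read after 10 min at room temperature. Compound treatment of the cells lasted 48 or 72 hr at 37 degrees Celsius in a qHTS format.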

NIH3T3 = test: as above; conditions: Five cell lines viability, CellTiter-Glo ATP luminescence, 48-72 h; max response: active compounds read low
Method in brief: as §1

C33A = test: Primary qHTS to identify gynecologic anti-cancer compounds using libraries of approved drugs and bioactive compounds (AID 1345084); conditions: Gynecologic cancer cell panel viability, ATPlite luminescence, 48 h; series mostly up to 57.5 µM; also: nearly all actives have a fitted effect of over 55% in size; also: potency is read from the fitted curve at half-maximal effect
Method in brief: (§2)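 Cytotoxicity screen measuring ATP content by luciferase luminescence. Each compound is applied at five concentrations for 48 h at 37 C with 5% CO2.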

CAOV3 = test: as above; conditions: Gynecologic cancer cell panel viability, ATPlite luminescence, 48 h; series mostly up to 57.5 µM
Method in brief: as §2

CASKI = test: as above; conditions: Gynecologic cancer cell panel viability, ATPlite luminescence, 48 h; series mostly up to 57.5 µM
Method in brief: as §2

Es-2 = test: as above; conditions: Gynecologic cancer cell panel viability, ATPlite luminescence, 48 h; series mostly up to 57.5 µM
Method in brief: as §2

HeLa = test: as above; conditions: Gynecologic cancer cell panel viability, ATPlite luminescence, 48 h; series mostly up to 57.5 µM
Method in brief: as §2

Hek293T = test: as above; conditions: Gynecologic cancer cell panel viability, ATPlite luminescence, 48 h, control line for the selectivity index; series mostly up to 57.5 µM
Method in brief: as §2

JEG-3 = test: as above; conditions: Gynecologic cancer cell panel viability, ATPlite luminescence, 48 h; series mostly up to 57.5 µM
Method in brief: as §2

OV90 = test: as above; conditions: Gynecologic cancer cell panel viability, ATPlite luminescence, 48 h; series mostly up to 57.5 µM
Method in brief: as §2

PA-1 = test: as above; conditions: Gynecologic cancer cell panel viability, ATPlite luminescence, 48 h; series mostly up to 57.5 µM
Method in brief: as §2

SKOV3 = test: as above; conditions: Gynecologic cancer cell panel viability, ATPlite luminescence, 48 h; series mostly up to 57.5 µM
Method in brief: as §2

KB-3-1 = test: Cytotoxic Profiling of Annotated Libraries Using Quantitative High-Throughput Screening (AID 1296008); conditions: Five cell lines viability, CellTiter-Glo ATP luminescence, 48-72 h; max response: active compounds read low; also: nearly all actives have a fitted effect of over 60% in size; also: potency is read from the fitted curve at half-maximal effect
Method in brief: as §1

HACAT [2] = test: qHTS assay to identify novel small-molecules to repurpose for Merkel cell carcinoma treatment (AID 1296009); conditions: MCC and control cell lines, CellTiter-Glo viability, 72 h; at 44.8 µM (top of the series) unless noted; also: nearly all actives have a fitted effect of over 60% in size
Method in brief: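 Cell viability, measured as CellTiter-Glo luminescence, was normalized between DMSO and no-cell wells. The cells had been exposed to 8- or 11-point compound dilutions for 72 hr at 37 degree celsius.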

## O=C(Nc1ccc2[nH]c(=O)oc2c1)C(=O)N1CCC(Cc2ccc(F)cc2)CC1
HaCat [1]
  max response: 4.96%
NIH3T3
  max response: -23.6%
C33A
  Potency: inactive
CAOV3
  Potency: inactive
CASKI
  Potency: inactive
Es-2
  Potency: inactive
HeLa
  Potency: inactive
Hek293T
  Potency: inactive
JEG-3
  Potency: inactive
OV90
  Potency: inactive
PA-1
  Potency: inactive
SKOV3
  Potency: inactive

## Cc1ccc(F)cc1S(=O)(=O)N[C@@H]1CCN(Cc2ccc(OC(C)C)cc2)C1
HaCat [1]
  max response: -5.2%
NIH3T3
  max response: -14.7%
C33A
  Potency: inactive
CAOV3
  Potency: inactive
CASKI
  Potency: inactive
Es-2
  Potency: inactive
HeLa
  Potency: inactive
Hek293T
  Potency: inactive
JEG-3
  Potency: inactive
OV90
  Potency: inactive
PA-1
  Potency: inactive
SKOV3
  Potency: inactive

## Cn1c(=O)c(F)c(Nc2ccc(I)cc2F)c2c(=O)n(CC(O)CO)cnc21 (stereo not given)
HaCat [1]
  Potency: 6.51 µM (active)
NIH3T3
  Potency: 1.3 µM (active)
C33A
  Potency: inactive
CAOV3
  Potency: inactive
Es-2
  Potency: 3.16 µM (active)
HeLa
  Potency: inactive
Hek293T
  Potency: inactive
JEG-3
  Potency: inactive

## C[C@@H](c1ccc2nccn2c1)n1nnc2ncc(-c3cnn(C)c3)nc21
HaCat [1]
  max response: -13%
NIH3T3
  max response: -14.7%
C33A
  Potency: inactive
CAOV3
  Potency: inactive
CASKI
  Potency: inactive
Es-2
  Potency: inactive
HeLa
  Potency: inactive
Hek293T
  Potency: inactive
JEG-3
  Potency: inactive
OV90
  Potency: inactive
PA-1
  Potency: inactive

## CC[C@H]1OC(=O)[C@H](C)[C@@H](O[C@H]2C[C@@](C)(OC)[C@@H](O)[C@H](C)O2)[C@H](C)[C@@H](O[C@@H]2O[C@H](C)C[C@H](N(C)C)[C@H]2O)[C@](C)(O)C[C@@H](C)[C@@H]2N[C@@H](COCCOC)O[C@@H]([C@H]2C)[C@]1(C)O
KB-3-1
  max response: -15.7%

## C/C=C(\C)C(=O)O[C@H]1C=CC(=O)O[C@H]1/C=C/[C@@H](O)[C@H](C)O
HaCat [1]
  max response: -16.7%
C33A
  Potency: inactive
CAOV3
  Potency: inactive
CASKI
  Potency: inactive
HeLa
  Potency: inactive
OV90
  Potency: inactive
SKOV3
  Potency: inactive

## CN(C)CCC(CSc1ccccc1)Nc1ccc(S(=O)(=O)NC(=O)c2ccc(N3CCN(Cc4ccccc4-c4ccc(Cl)cc4)CC3)cc2)cc1[N+](=O)[O-] (stereo not given)
HaCat [1]
  Potency: 23.1 µM (active)
NIH3T3
  max response: -12.9%
C33A
  Potency: inactive
Es-2
  Potency: inactive
HeLa
  Potency: inactive
Hek293T
  Potency: inactive
JEG-3
  Potency: inactive
PA-1
  Potency: inactive

## C=C1C(=O)OC2CC(C)=C(C(C)CCCOC(C)=O)C(OC(=O)CC(C)CC)C12 (stereo not given)
HaCat [1]
  max response: -2.4%
NIH3T3
  max response: -17.5%
C33A
  Potency: inactive
CAOV3
  Potency: inactive
CASKI
  Potency: inactive
HeLa
  Potency: inactive
OV90
  Potency: inactive

## C=C1CC[C@@H](O)[C@]2(C)C[C@H]3OC(=O)C(=C)[C@H]3CC12 (stereo not given in full)
HaCat [1]
  outcome: inactive
HACAT [2]
  outcome: inactive
C33A
  Potency: inactive
CAOV3
  Potency: inactive
CASKI
  Potency: inactive
Es-2
  Potency: inactive
HeLa
  Potency: inactive
JEG-3
  Potency: inactive
OV90
  Potency: inactive
PA-1
  Potency: inactive
SKOV3
  Potency: inactive

## Cc1[nH]cnc1C[C@H]1CCc2c(C)c3ccccc3n2C1=O
KB-3-1
  max response: -19%

## COC(=O)C1=C(C)NC(C)=C(C(=O)O[C@H]2CCN(Cc3ccccc3)C2)[C@H]1c1cccc([N+](=O)[O-])c1
KB-3-1
  max response: -25.4%

## O=C[C@H](O)[C@@H](O)[C@H](O[C@H]1O[C@H](CO)[C@@H](O[C@H]2O[C@H](CO)[C@@H](O)[C@H](O)[C@H]2O)[C@H](O)[C@H]1O)[C@H](O)CO
KB-3-1
  max response: -9.17%

## C[C@H](/C=C/[C@H](C)C(C)(C)O)[C@H]1CC[C@H]2/C(=C/C=C3C[C@@H](O)C[C@H](O)C3)CCC[C@]12C
KB-3-1
  max response: 23%

## COc1ccccc1N1CCN(CC[C@@](C)(C(=O)C2CCCCC2)c2ccccc2)CC1
HaCat [1]
  max response: -16.7%
NIH3T3
  max response: -6.96%
C33A
  Potency: inactive
CAOV3
  Potency: inactive
CASKI
  Potency: inactive
Es-2
  Potency: inactive
HeLa
  Potency: inactive
Hek293T
  Potency: inactive
JEG-3
  Potency: inactive
OV90
  Potency: inactive
PA-1
  Potency: inactive
SKOV3
  Potency: inactive

## O=C(Nc1ccc(-n2nc(C(F)(F)F)cc2C(F)(F)F)cc1)c1ccncc1F
HaCat [1]
  max response: 3.3%
NIH3T3
  max response: 2.03%
C33A
  Potency: inactive
CASKI
  Potency: inactive
Es-2
  Potency: inactive
HeLa
  Potency: inactive
Hek293T
  Potency: inactive
JEG-3
  Potency: inactive
OV90
  Potency: inactive
SKOV3
  Potency: inactive

## C=CC(=O)N1CCC(Oc2cc3c(Nc4ccc(Cl)c(Cl)c4F)ncnc3cc2OC)CC1
HaCat [1]
  max response: -116%
NIH3T3
  Potency: 14.6 µM (active)
C33A
  Potency: inactive
CASKI
  Potency: 22.4 µM (active)
Es-2
  Potency: inactive
JEG-3
  Potency: inactive

## O=C(N[C@@H]1CCCc2c1cnn2-c1ccc(F)cc1F)c1ccccn1
HaCat [1]
  max response: -21.6%
NIH3T3
  max response: 3.41%
C33A
  Potency: inactive
CAOV3
  Potency: inactive
CASKI
  Potency: inactive
Es-2
  Potency: inactive
HeLa
  Potency: inactive
OV90
  Potency: inactive
PA-1
  Potency: inactive

## CCC(=O)O
KB-3-1
  max response: -11.1%

## Cc1cc(-c2cc(OC(=O)c3ccccc3)ccc2Cl)cc2nnc(Nc3ccc(OCCN4CCCC4)cc3)nc12
HaCat [1]
  max response: 3.59%
NIH3T3
  max response: -28.4%
C33A
  Potency: inactive
CAOV3
  Potency: inactive
CASKI
  Potency: inactive
Es-2
  Potency: inactive
HeLa
  Potency: inactive
Hek293T
  Potency: inactive
JEG-3
  Potency: inactive
OV90
  Potency: inactive
PA-1
  Potency: inactive
SKOV3
  Potency: inactive

## COC(=O)C[C@](O)(CCCC(C)(C)O)C(=O)O[C@@H]1C(OC)=CC23CCCN2CCc2cc4c(cc2[C@H]13)OCO4 (stereo not given in full)
KB-3-1
  Potency: 0.058 µM (active)

## Cc1cc(C(=O)Nc2cc(Oc3ccc4nc(NC(=O)C5CC5)cn4n3)ccc2C)n(C)n1
HaCat [1]
  Potency: 18.4 µM (active)
NIH3T3
  Potency: 5.17 µM (active)
C33A
  Potency: inactive
CAOV3
  Potency: inactive
CASKI
  Potency: inactive
Es-2
  Potency: inactive
HeLa
  Potency: inactive
Hek293T
  Potency: inactive
JEG-3
  Potency: inactive
OV90
  Potency: inactive
PA-1
  Potency: inactive
SKOV3
  Potency: 10 µM (active)

## C=C[C@]1(C)C[C@@H](OC(=O)CO)[C@]2(C)[C@H](C)CC[C@]3(CCC(=O)[C@H]32)[C@@H](C)[C@@H]1O
KB-3-1
  max response: -28.5%

## C#CCNCc1cc2cc(OCc3ccccc3)ccc2[nH]1
HaCat [1]
  max response: -12.3%
NIH3T3
  max response: -24.7%
C33A
  Potency: inactive
CAOV3
  Potency: inactive
CASKI
  Potency: inactive
Es-2
  Potency: inactive
HeLa
  Potency: inactive
Hek293T
  Potency: inactive
JEG-3
  Potency: inactive
OV90
  Potency: inactive
PA-1
  Potency: inactive
SKOV3
  Potency: inactive

## CC(=O)OC1CCC2(C)C(CCC3(C)C2CC=C2C4C(C)C(C)CCC4(C)CCC23C)C1(C)C(=O)O (stereo not given)
HaCat [1]
  max response: 3.45%
NIH3T3
  max response: -0.103%
C33A
  Potency: inactive
CAOV3
  Potency: inactive
CASKI
  Potency: inactive
Es-2
  Potency: inactive
HeLa
  Potency: inactive
Hek293T
  Potency: inactive
OV90
  Potency: inactive
PA-1
  Potency: inactive

## CN1CCN(C(=O)CN[C@@H]2C[C@H]2c2ccc(OCc3ccccc3)cc2)CC1
HaCat [1]
  max response: -3.34%
NIH3T3
  max response: -9.45%
C33A
  Potency: inactive
CAOV3
  Potency: inactive
CASKI
  Potency: inactive
Es-2
  Potency: inactive
HeLa
  Potency: inactive
Hek293T
  Potency: inactive
JEG-3
  Potency: inactive
OV90
  Potency: inactive
PA-1
  Potency: inactive
SKOV3
  Potency: inactive

## O=C(CO)[C@@H](O)[C@H](O)[C@H](O)CO
KB-3-1
  max response: -8.15%

## CC12CCC(OC3OC(CO)C(O)C(O)C3OC3OC(CO)C(O)C(O)C3O)CC1CCC1C2CCC2(C)/C(=C3/COC(=O)C3)CCC12O (stereo not given)
HaCat [1]
  max response: -19.3%
NIH3T3
  max response: -1.69%
CAOV3
  Potency: inactive
CASKI
  Potency: inactive
Es-2
  Potency: inactive
HeLa
  Potency: inactive
Hek293T
  Potency: inactive
JEG-3
  Potency: inactive
PA-1
  Potency: inactive
SKOV3
  Potency: inactive
